Assay results published in PubChem BioAssay (NCI).
This is part of a sample that, as a whole, favours compounds with a hit. Of some 83,000 tested, about 20% had one in any assay.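 Values shown are percent growth following 48 h exposure of cells in 96-well plates to a single concentration of compound; below 10 was considered active.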 Values without a mark were called inactive. The source made the active and inactive calls.

system: U251 CNS; test: NCI-60 one-dose screen, 48 h (100 = growth as untreated, 0 = no growth, -100 = all killed); settings: 10 µM
Procedure: Growth inhibition of the U251 human tumor cell line is measured as a screen for anti-cancer activity. Cells are grown in 96 well plates and exposed to the test compound for 48 hours. Compounds are tested at a single concentration, which is 10^-5 M for most compounds. The reported endpoint is percent growth (GI% or GIPRCNT), where numbers from 0 - 100% represent growth inhibition, and numbers from -100% - 0 represent cell death. For example, a value of 40 represents 60% growth inhibition. A value of 0 means no net growth occurred over the course of the experiment. A value of -40 indicates 40% of cells at the beginning of the experiment died by the end of the experiment. A value of -100 means all cells are dead at the end of the experiment.
NCI-60 Human Tumor Cell Lines Screen was performed using the standard one-dose NCI protocol, which is described in more detail at https://dtp.cancer.gov/discovery_development/nci-60/default.htm.
Compounds with GIPRCNT values below 10 were considered active. Activity score was based on GIPRCNT using the following formula: […]
Score is 0 for GIPRCNT values of 100 or above, 50 for GIPRCNT values of 0, and 100 for GIPRCNT values of -100.

Question: For `Nc1nc2c(F)c(F)c(F)c(F)c2s1`, which growth is on record?
Answer: 96.5%

Question: `O=C(NCCCCC(c1ccc(F)cc1)c1ccc(F)cc1)NCCCc1cccnc1` was tested. Which growth did it give?
Answer: 26.4%

Question: For `COc1cc2c3c(n(CCCNC(C)C)c(=O)c2cc1OC)-c1nc2c(cc1C3=O)OCO2`, which growth is on record?
Answer: -76.3% (active)

Question: With `Cc1ccc(NCC(=O)Nn2c(COc3ccccc3)nc3ccccc3c2=O)cc1` as the compound, how does the growth read?
Answer: 62.2%

Question: With `O=C1CCC(N2Cc3c(C#CCCCNC(=O)c4ccc(NC(=O)[C@@H]5NC6(CCCCC6)[C@@]6(C(=O)Nc7cc(Cl)ccc76)[C@H]5c5cccc(Cl)c5F)cc4)cccc3C2=O)C(=O)N1` (stereo not given in full) as the compound, how does the growth read?
Answer: 55.4%

Question: For `CCCn1c(=O)c2[nH]c(-c3ccc(OCc4nc5ccc(C)cc5[nH]4)cc3)nc2n(CCC)c1=O`, which growth is on record?
Answer: 6.38% (active)

Question: With `CN1CCc2c(sc3ncnc(N/N=C/c4cn(-c5ccccc5)nc4-c4ccc(Br)cc4)c23)C1` as the compound, how does the growth read?
Answer: 44.9%

Question: With `COc1cccc(-c2ccc(/C=N/NC(=O)c3[nH]c4ccc(Br)cc4c3-c3ccccc3)o2)c1` as the compound, how does the growth read?
Answer: 7.57% (active)

Question: For `CN1CCN(c2ccc(Nc3nc(N4CCN(S(=O)(=O)c5ccc(Cl)cc5)CC4)c4sccc4n3)cc2)CC1`, which growth is on record?
Answer: -85.2% (active)

Question: For `CN(C(=O)c1ccc(C(C)(C)C)cc1)c1sc2c(c1C#N)CCC(=O)C2`, which growth is on record?
Answer: -22.7% (active)

Question: `CN1C(=O)N(C)C2SC(N/N=C/C=C/c3ccccc3)=NC21` (stereo not given) was tested. Which growth did it give?
Answer: 79.2%

Question: With `Nc1cccnc1/C=N/NC(=S)NCCNC(=O)c1ccc(-n2nc(-c3ccccc3O)nc2-c2ccccc2O)cc1` as the compound, how does the growth read?
Answer: 12.4%

Question: How did the growth turn out when `COC[C@@H](CC(C)C)N=C1NC(=O)/C(=C/c2ccc3ncsc3c2)N1` was run?
Answer: 15.8%

Question: How did the growth turn out when `c1ccc(C(=C(c2ccc(OCCN3CCCCC3)cc2)c2ccc(OCCN3CCCCC3)cc2)C2CCCC2)cc1` was run?
Answer: -96.4% (active)

Question: `COc1ccccc1[C@H]1C(C(=O)c2ccc(O)cc2)C2(N[C@@H]1c1ccccc1)C(=O)Nc1ccc(Br)cc12` (stereo not given in full) was tested. Which growth did it give?
Answer: 26.1%

Question: Which growth does the source give for `CNC(=O)c1cccc(N2CCc3c2ccc(NC(=O)Nc2ccc(N4CCN(C)CC4)c(C(F)(F)F)c2)c3F)c1` here?
Answer: -92.1% (active)

Question: With `C=CC(=O)Nc1ccc(C(=O)/C=C/c2ccc(N(C)CCF)cc2)c(O)c1` as the compound, how does the growth read?
Answer: -94.7% (active)

Question: How did the growth turn out when `O=C1NC(=NC23CC4CC(CC(C4)C2)C3)N/C1=C\c1ccc2ncoc2c1` was run?
Answer: 10%

Question: For `COc1ccc(C(=O)NC(=S)N2CCN(c3ncnc4c3cnn4-c3ccccc3)CC2)cc1`, which growth is on record?
Answer: 55.1%

Question: For `COc1ccccc1C(=O)NNC(=O)CSc1nc2c(c(=O)[nH]1)CCCC2`, which growth is on record?
Answer: 104%

Question: `CCCn1c(=O)c2[nH]c(-c3ccc(OCc4nc5ccccc5[nH]4)cc3)nc2n(CCC)c1=O` was tested. Which growth did it give?
Answer: 2.91% (active)

Question: Which growth does the source give for `O=C(CNc1nc(-c2ccccc2)cs1)Nc1ccc([N+](=O)[O-])cc1` here?
Answer: 9.22% (active)

Question: With `COc1ccc2[nH]c(O)c(N=NC(=O)c3cc(-c4ccc(C)cc4)nc4ccccc34)c2c1` as the compound, how does the growth read?
Answer: 88.5%

Question: With `COc1nccnc1NS(=O)(=O)c1ccc(NC2=C(Cl)C(=O)c3nc(C)ccc3C2=O)cc1` as the compound, how does the growth read?
Answer: 96.9%

Question: With `NS(=O)(=O)c1ccc(NC(=O)CSc2ccc(-c3ccccc3)nn2)c(Br)c1` as the compound, how does the growth read?
Answer: 17.8%

Question: For `CC1(c2ccccc2)NC(=O)N(CC(=O)Nc2ccc(C(=O)/C=C/C=C/c3ccccc3)cc2)C1=O` (stereo not given), which growth is on record?
Answer: 14.7%

Question: With `CC(=C(c1ccc(OCCN2CCCCC2)cc1)c1ccc(OCCN2CCCCC2)cc1)c1ccccc1` as the compound, how does the growth read?
Answer: 1.29% (active)

Question: With `O=C1Nc2cc(Cl)ccc2/C1=C/c1cccc(OCc2ccccc2)c1` as the compound, how does the growth read?
Answer: -64.6% (active)

Question: With `CC(C)(C)Nc1nc2cc(Cl)c(Cl)cc2nc1S(C)(=O)=O` as the compound, how does the growth read?
Answer: 68.7%

Question: `CC1(c2ccccc2)NC(=O)N(CC(=O)Nc2ccc(C(=O)/C=C/c3ccc(Cl)cc3)cc2)C1=O` (stereo not given) was tested. Which growth did it give?
Answer: -71.7% (active)

Question: For `Cc1cc(=O)oc2cc(OCCCCOc3ccc(/C=C/C(=O)Nc4cccc(Cl)c4)cc3)ccc12`, which growth is on record?
Answer: 56.8%

Question: How did the growth turn out when `CCCCCc1ccc(S(=O)(=O)Nc2cc(-c3csc(N(C)C(C)=O)n3)ccc2N2CCN(C)CC2)cc1` was run?
Answer: 19.6%

Question: `O=C(CSc1ccc(-c2ccc(Cl)cc2)nn1)Nc1ccc(Cl)c(C(F)(F)F)c1` was tested. Which growth did it give?
Answer: 73.1%

Question: `CC(C)CCSc1nc(NC2CC2)c(C#N)c(-c2ccc(C(C)C)cc2)n1` was tested. Which growth did it give?
Answer: 106%

Question: For `O=C(Nc1ccc(Cl)c(C(F)(F)F)c1)c1cncc(C#Cc2cnc3ccc(N4CCOCC4)nn23)c1`, which growth is on record?
Answer: 20.2%

Question: `CC(=O)Nc1ccc(-n2cnc3cc(-c4ccc(NS(C)(=O)=O)cc4)ccc32)cc1` was tested. Which growth did it give?
Answer: 59.8%

Question: With `O=C(NO)c1ccc(Cn2ccc3c(Nc4ccccc4)ncnc32)cc1` as the compound, how does the growth read?
Answer: -38.9% (active)

Question: With `O=C(CSc1nnc(-c2c[nH]c3ccccc23)n1-c1ccccc1)Nc1ccc(C(=O)/C=C/c2ccc(Br)cc2)cc1` as the compound, how does the growth read?
Answer: 81.6%

Question: How did the growth turn out when `N#Cc1c(NC(=O)c2ccc(C(F)(F)F)cc2C(F)(F)F)sc2c1CCC(=O)C2` was run?
Answer: 8.82% (active)

Question: How did the growth turn out when `Cc1noc2c(Cc3ccccc3)nn(CC(=O)N/N=C/c3ccc(F)cc3)c(=O)c12` was run?
Answer: 42.8%
